What was measured:
Test in all cases: DAPPL (digital affinity profiling via proximity ligation, sequencing); 10 mM Tris-HCl pH 7.5, 50 mM NaCl, 1 mM DTT, 4% glycerol, room temperature, 30 min; GST-TFs on glutathione beads, 16-mer random dsDNA library, 0.1% formaldehyde crosslink after washing; high values mean tight binding
FLI1 = target: T1, FLI1 (Homo sapiens, UniProt Q01543 1-452); settings: protein: recombinant; tags: N-terminal GST; dsDNA, one strand shown
T1 sequence: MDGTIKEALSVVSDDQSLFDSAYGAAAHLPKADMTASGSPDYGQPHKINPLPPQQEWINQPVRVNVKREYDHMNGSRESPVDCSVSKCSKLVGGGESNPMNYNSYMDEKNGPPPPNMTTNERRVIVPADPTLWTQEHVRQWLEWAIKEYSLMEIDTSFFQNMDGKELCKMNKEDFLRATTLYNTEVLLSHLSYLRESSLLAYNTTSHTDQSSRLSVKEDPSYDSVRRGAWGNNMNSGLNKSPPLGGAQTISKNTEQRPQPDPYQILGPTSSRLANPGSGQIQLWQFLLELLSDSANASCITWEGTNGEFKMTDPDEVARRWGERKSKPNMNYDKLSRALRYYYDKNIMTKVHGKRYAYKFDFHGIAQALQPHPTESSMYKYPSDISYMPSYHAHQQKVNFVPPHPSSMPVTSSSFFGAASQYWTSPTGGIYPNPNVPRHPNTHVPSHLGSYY
In short: (§1)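 A tag-only sample was pooled with DNA-barcoded human transcription factors that had been expressed in yeast as GST fusions and captured on glutathione beads. The pools were incubated for 30 min at room temperature with 200 nmole of a random double-stranded 16-mer DNA library in Tris/NaCl/DTT/glycerol buffer, then washed, crosslinked with 0.1% formaldehyde, proximity-ligated (BsaI/T4 ligase, 1 h, 37 °C), PCR-amplified and sequenced on an Illumina NextSeq500. Binding signal is each hexamer's read frequency for a factor divided by its frequency for the tag-only sample.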

ELK1 = target: T2, ELK1 (Homo sapiens, UniProt P19419 1-428); settings: protein: recombinant; tags: N-terminal GST; dsDNA, one strand shown
T2 sequence: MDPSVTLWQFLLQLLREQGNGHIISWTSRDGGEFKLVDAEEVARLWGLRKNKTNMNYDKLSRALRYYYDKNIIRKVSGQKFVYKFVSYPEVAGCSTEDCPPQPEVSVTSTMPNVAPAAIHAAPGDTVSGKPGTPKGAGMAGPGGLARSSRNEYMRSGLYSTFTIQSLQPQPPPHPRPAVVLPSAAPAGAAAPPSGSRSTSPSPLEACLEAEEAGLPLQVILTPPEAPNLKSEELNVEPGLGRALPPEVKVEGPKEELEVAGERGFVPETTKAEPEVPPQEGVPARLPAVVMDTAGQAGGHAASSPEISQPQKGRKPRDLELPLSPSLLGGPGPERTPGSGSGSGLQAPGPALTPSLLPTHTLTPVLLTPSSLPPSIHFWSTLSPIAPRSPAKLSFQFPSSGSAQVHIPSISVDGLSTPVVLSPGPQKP
In short: as §1

GABPA = target: T3, GABPA (Homo sapiens, UniProt Q06546 1-454); settings: protein: recombinant; tags: N-terminal GST; dsDNA, one strand shown
T3 sequence: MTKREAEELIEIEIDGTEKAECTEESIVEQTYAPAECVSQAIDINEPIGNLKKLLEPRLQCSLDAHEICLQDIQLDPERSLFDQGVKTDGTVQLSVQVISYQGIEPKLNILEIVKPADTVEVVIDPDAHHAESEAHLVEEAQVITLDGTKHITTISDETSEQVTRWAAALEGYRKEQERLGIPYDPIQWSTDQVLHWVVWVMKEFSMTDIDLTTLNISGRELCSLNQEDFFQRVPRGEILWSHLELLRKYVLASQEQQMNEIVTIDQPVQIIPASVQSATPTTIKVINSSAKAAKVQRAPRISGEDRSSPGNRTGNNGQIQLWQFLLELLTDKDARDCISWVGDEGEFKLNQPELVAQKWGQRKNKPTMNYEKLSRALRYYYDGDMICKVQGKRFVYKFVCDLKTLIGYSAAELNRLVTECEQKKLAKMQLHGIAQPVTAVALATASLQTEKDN
In short: as §1

ERG = target: T4, ERG (Homo sapiens, UniProt P11308 1-479); settings: protein: recombinant; tags: N-terminal GST; dsDNA, one strand shown
T4 sequence: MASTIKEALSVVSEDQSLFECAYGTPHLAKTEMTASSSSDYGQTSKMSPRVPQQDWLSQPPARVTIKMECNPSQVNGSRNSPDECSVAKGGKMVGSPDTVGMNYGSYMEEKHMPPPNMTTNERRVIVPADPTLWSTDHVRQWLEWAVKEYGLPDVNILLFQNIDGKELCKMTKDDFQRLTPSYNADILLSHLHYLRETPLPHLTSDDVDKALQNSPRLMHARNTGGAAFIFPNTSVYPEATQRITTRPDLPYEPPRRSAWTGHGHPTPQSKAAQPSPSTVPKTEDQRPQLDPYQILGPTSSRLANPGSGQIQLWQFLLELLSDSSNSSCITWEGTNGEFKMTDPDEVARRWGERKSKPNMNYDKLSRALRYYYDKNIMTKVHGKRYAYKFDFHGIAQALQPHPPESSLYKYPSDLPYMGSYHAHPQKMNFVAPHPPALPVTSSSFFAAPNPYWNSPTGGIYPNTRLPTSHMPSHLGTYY
In short: as §1

ELF1 = ELF1 (Homo sapiens, UniProt P32519 1-619); settings: protein: recombinant; tags: N-terminal GST; dsDNA, one strand shown
Sequence of ELF1 (P32519 whole entry): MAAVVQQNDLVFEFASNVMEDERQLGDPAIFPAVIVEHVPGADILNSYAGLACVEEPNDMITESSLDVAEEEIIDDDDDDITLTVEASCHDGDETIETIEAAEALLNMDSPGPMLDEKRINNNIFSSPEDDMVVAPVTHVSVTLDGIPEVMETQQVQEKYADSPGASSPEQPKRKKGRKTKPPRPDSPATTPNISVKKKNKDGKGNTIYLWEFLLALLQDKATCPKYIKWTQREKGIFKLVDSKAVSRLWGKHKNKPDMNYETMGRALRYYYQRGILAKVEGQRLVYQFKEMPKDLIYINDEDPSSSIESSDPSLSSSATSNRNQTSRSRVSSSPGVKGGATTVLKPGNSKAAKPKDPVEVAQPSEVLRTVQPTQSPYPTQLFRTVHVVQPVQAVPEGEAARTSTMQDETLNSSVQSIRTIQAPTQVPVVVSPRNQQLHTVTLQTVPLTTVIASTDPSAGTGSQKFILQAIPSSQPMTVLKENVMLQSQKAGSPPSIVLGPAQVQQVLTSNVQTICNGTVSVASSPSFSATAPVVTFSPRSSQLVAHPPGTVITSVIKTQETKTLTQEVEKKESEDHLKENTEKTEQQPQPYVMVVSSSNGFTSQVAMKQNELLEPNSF
In short: as §1

EHF = target: T5, EHF (Homo sapiens, UniProt Q9NZC4 1-300); settings: protein: recombinant; tags: N-terminal GST; dsDNA, one strand shown
T5 sequence: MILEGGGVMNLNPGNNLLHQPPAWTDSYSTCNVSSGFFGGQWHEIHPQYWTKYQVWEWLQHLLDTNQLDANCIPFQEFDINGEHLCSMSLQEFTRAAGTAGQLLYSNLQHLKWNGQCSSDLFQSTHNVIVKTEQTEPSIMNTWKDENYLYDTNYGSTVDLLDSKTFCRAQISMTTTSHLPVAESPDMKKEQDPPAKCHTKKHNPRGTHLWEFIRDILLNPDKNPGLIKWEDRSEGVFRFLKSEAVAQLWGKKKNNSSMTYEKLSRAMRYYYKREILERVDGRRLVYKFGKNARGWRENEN
In short: as §1

SPI1 = SPI1 (Homo sapiens, UniProt P17947 1-270); settings: protein: recombinant; tags: N-terminal GST; dsDNA, one strand shown
In short: as §1

SPIB = SPIB (Homo sapiens, UniProt Q01892 1-262); settings: protein: recombinant; tags: N-terminal GST; dsDNA, one strand shown
Sequence of SPIB (Q01892 whole entry): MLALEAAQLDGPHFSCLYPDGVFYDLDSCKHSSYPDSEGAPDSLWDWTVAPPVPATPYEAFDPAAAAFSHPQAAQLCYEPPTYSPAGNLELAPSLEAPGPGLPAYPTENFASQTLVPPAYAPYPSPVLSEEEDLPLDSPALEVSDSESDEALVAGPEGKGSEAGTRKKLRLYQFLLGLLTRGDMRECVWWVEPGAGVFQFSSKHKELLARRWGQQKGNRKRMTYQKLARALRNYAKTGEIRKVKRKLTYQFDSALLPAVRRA
In short: as §1

ELK3 = target: T6, ELK3 (Homo sapiens, UniProt P41970 1-407); settings: protein: recombinant; tags: N-terminal GST; dsDNA, one strand shown
T6 sequence: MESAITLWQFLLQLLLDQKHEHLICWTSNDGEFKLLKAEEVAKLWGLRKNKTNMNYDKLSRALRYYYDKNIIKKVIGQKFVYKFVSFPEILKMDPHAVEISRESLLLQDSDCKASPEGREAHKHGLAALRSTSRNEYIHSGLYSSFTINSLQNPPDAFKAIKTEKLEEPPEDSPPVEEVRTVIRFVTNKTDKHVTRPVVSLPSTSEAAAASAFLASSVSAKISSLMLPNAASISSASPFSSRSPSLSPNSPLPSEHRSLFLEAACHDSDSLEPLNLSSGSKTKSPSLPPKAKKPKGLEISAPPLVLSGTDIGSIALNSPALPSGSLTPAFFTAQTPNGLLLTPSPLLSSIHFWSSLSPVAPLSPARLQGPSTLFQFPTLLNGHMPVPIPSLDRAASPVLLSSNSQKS
In short: as §1

FEV = target: T7, FEV (Homo sapiens, UniProt Q99581 1-238); settings: protein: recombinant; tags: N-terminal GST; dsDNA, one strand shown
T7 sequence: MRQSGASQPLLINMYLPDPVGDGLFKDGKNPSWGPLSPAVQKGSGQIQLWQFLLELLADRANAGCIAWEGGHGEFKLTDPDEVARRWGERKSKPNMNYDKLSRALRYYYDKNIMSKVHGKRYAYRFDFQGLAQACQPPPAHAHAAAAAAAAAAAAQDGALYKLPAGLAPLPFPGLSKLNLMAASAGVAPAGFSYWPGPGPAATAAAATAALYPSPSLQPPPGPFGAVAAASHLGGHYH
In short: as §1

ETV5 = ETV5 (Homo sapiens, UniProt P41161 1-510); settings: protein: recombinant; tags: N-terminal GST; dsDNA, one strand shown
Sequence of ETV5 (P41161 whole entry): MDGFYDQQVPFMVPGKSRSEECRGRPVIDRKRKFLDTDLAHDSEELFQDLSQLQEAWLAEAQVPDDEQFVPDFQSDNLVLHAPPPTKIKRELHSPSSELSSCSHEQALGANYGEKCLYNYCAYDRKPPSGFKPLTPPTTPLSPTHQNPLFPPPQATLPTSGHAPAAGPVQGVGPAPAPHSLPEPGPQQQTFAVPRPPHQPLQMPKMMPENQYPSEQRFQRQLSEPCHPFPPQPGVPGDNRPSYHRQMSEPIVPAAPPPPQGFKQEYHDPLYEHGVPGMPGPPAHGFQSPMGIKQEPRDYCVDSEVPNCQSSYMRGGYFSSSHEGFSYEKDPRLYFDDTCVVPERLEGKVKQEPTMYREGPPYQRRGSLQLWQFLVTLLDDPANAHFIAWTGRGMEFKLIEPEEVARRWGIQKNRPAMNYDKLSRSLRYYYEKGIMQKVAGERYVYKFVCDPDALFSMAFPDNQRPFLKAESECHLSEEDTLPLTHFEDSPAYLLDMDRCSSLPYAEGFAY
In short: as §1

HSF1 = HSF1 (Homo sapiens, UniProt Q00613 1-529); settings: protein: recombinant; tags: N-terminal GST; chain copies: 3; dsDNA, one strand shown
Sequence of HSF1 (Q00613 whole entry): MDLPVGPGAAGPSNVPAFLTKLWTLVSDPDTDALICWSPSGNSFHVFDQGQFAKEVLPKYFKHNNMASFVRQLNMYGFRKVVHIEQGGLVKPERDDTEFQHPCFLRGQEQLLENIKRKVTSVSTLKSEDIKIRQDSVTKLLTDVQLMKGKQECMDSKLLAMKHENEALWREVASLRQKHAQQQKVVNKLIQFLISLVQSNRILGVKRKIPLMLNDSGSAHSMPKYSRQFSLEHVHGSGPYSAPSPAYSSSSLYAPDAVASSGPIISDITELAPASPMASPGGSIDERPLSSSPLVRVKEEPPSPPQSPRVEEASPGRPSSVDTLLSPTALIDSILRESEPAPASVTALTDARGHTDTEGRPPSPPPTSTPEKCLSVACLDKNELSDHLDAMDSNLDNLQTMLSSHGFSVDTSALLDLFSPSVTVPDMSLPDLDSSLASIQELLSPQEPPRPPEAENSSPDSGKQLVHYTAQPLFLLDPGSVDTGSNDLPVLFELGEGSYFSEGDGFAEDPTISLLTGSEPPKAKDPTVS
In short: as §1

SPIC = target: T8, SPIC (Homo sapiens, UniProt Q8N5J4 1-248); settings: protein: recombinant; tags: N-terminal GST; dsDNA, one strand shown
T8 sequence: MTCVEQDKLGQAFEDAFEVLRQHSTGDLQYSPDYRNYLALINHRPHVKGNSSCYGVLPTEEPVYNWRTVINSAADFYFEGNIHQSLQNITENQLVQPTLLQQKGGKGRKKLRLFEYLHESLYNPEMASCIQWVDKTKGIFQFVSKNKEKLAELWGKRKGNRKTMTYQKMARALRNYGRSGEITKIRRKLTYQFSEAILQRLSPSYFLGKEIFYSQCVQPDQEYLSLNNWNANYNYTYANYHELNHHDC
In short: as §1

ELF4 = ELF4 (Homo sapiens, UniProt Q99607 1-663); settings: protein: recombinant; tags: N-terminal GST; dsDNA, one strand shown
Sequence of ELF4 (Q99607 whole entry): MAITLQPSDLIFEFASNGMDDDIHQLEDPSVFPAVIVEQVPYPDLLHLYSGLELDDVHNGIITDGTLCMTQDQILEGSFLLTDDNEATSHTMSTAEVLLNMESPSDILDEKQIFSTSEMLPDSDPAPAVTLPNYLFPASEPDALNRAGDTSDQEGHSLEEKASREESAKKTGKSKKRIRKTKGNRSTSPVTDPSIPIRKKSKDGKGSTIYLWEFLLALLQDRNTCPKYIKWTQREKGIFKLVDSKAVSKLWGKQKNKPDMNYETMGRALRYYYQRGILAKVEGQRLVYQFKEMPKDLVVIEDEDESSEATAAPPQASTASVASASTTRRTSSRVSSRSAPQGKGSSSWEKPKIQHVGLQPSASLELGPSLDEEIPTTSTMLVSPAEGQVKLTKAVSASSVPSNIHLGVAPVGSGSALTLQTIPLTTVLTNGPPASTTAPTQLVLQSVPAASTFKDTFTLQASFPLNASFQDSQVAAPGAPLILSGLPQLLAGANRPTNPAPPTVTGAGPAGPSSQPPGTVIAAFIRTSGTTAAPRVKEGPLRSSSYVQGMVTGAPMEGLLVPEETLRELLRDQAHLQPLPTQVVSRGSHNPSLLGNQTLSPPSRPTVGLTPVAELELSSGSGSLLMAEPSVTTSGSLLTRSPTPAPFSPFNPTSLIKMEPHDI
In short: as §1

ELK4 = target: T9, ELK4 (Homo sapiens, UniProt P28324-2 1-405); settings: protein: recombinant; tags: N-terminal GST; dsDNA, one strand shown
T9 sequence: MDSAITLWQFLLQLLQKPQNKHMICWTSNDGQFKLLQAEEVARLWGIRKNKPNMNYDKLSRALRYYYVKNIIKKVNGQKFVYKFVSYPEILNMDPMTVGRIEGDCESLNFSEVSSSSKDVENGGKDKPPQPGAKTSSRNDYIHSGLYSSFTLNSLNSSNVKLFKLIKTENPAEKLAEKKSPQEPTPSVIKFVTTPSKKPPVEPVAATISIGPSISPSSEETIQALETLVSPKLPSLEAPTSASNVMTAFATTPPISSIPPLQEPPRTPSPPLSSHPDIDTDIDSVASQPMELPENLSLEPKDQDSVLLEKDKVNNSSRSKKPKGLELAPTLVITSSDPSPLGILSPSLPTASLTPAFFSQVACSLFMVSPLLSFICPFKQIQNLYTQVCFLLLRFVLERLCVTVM
In short: as §1

ETV2 = target: T10, ETV2 (Homo sapiens, UniProt O00321 1-342); settings: protein: recombinant; tags: N-terminal GST; dsDNA, one strand shown
T10 sequence: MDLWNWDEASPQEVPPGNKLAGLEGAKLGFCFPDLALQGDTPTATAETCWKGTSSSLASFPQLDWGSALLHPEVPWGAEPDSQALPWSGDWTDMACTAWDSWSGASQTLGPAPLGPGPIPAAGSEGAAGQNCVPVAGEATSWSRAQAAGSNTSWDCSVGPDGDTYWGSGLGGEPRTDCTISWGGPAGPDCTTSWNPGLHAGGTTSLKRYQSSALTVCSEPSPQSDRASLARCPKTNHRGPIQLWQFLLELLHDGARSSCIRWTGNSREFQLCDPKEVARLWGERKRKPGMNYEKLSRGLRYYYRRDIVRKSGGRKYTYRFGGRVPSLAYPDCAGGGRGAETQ
In short: as §1

ELF3 = target: T11, ELF3 (Homo sapiens, UniProt P78545 1-371); settings: protein: recombinant; tags: N-terminal GST; dsDNA, one strand shown
T11 sequence: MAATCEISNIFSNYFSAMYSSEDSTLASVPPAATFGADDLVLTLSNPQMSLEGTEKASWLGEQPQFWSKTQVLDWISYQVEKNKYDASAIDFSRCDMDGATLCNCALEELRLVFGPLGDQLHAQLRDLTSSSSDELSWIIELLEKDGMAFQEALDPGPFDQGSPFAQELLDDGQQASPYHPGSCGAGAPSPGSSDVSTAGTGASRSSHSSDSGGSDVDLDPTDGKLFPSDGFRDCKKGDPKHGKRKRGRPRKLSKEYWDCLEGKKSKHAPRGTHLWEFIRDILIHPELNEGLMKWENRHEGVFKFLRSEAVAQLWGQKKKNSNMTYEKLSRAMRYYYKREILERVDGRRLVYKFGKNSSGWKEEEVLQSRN
In short: as §1

CRX = CRX (Homo sapiens, UniProt O43186 1-299); settings: protein: recombinant; tags: N-terminal GST; dsDNA, one strand shown
Sequence of CRX (O43186 whole entry): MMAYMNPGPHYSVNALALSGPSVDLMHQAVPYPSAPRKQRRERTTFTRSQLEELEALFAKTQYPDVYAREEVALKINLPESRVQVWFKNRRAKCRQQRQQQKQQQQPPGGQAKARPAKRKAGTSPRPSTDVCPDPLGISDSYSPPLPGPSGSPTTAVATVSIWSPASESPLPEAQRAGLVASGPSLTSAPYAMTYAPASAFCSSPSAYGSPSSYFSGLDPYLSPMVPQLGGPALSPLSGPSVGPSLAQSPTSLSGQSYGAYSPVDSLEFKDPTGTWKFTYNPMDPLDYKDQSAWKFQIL
In short: as §1

ETV1 = ETV1 (Homo sapiens, UniProt P50549 1-477); settings: protein: recombinant; tags: N-terminal GST; dsDNA, one strand shown
Sequence of ETV1 (P50549 whole entry): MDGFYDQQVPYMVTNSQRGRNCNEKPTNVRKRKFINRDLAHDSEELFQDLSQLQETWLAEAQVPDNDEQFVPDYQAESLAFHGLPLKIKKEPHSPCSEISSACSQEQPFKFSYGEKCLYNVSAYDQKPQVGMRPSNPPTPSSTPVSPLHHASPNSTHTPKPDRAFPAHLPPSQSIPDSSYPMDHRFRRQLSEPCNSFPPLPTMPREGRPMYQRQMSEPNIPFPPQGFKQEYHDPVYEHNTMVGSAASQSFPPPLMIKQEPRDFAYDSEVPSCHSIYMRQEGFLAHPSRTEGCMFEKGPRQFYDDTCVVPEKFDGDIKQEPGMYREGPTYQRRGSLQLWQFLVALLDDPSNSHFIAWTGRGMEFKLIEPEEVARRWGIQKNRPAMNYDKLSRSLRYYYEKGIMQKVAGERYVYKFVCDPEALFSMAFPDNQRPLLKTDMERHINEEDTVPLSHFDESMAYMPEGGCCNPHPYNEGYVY
In short: as §1

ATCTCC
binding signal (FLI1): 1.61 fold enrichment (6-mer frequency, TF over GST control) | binding signal (ELK1): 1.5 fold enrichment (6-mer frequency, TF over GST control) | binding signal (GABPA): 1.56 fold enrichment (6-mer frequency, TF over GST control) | binding signal (ERG): 1.51 fold enrichment (6-mer frequency, TF over GST control) | binding signal (ELF1): 1.47 fold enrichment (6-mer frequency, TF over GST control) | binding signal (EHF): 1.6 fold enrichment (6-mer frequency, TF over GST control) | binding signal (SPI1): 1.37 fold enrichment (6-mer frequency, TF over GST control) | binding signal (SPIB): 1.49 fold enrichment (6-mer frequency, TF over GST control) | binding signal (ELK3): 1.42 fold enrichment (6-mer frequency, TF over GST control) | binding signal (FEV): 1.5 fold enrichment (6-mer frequency, TF over GST control) | binding signal (ETV5): 1.48 fold enrichment (6-mer frequency, TF over GST control) | binding signal (HSF1): 1.67 fold enrichment (6-mer frequency, TF over GST control) | binding signal (SPIC): 1.49 fold enrichment (6-mer frequency, TF over GST control) | binding signal (ELF4): 1.57 fold enrichment (6-mer frequency, TF over GST control) | binding signal (ELK4): 1.47 fold enrichment (6-mer frequency, TF over GST control) | binding signal (ETV2): 1.48 fold enrichment (6-mer frequency, TF over GST control) | binding signal (ELF3): 1.3 fold enrichment (6-mer frequency, TF over GST control) | binding signal (CRX): 2.01 fold enrichment (6-mer frequency, TF over GST control) | binding signal (ETV1): 1.57 fold enrichment (6-mer frequency, TF over GST control)

Source: publication PMC7862700, “An all-to-all approach to the identification of sequence-specific readers for epigenetic DNA modifications on cytosine”
